We go through 17 compounds from article PMC5540273 (PLoS ONE, 2017).

Among the test systems are LRRK2; LTK; LYN; MAK; MAP3K15; MAP3K1; MAP3K2.
Common to all, as to details: concentration: 1 μM, replicates: in singlicate; n = 1
A further assay has as its system T1, LKB1.
T1 construct: gene STK11

The next assay concerns T2, LOK.
T2 construct: gene STK10

The next assay deals with T3, LZK.
T3 construct: gene MAP3K13
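Note: KINOMEscan kinase panel screen.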

Take `Cn1ccc2ncnc(Nc3ccc(Oc4cccc(Cl)c4)c(Cl)c3)c21`: the “%Inh” value with LKB1 worked out at 0%; in the assay on LOK, 55%; in the assay with LRRK2 it was 5%; with LTK, 11%; with LYN, 4%; in the assay with LZK it was 0%. The “%Inh” value in the assay on MAK was 26%; in the assay on MAP3K15, 11%; in the assay on MAP3K1 it was 29%; with MAP3K2, 17%.
As to `CC(C)N1CCC(n2cnc(-c3ccc(F)cc3)c2-c2ccnc(N)n2)CC1` [SB-223132], the “%Inh” value in the assay on LKB1 turned out to be 0%; in the assay on LOK, 0%; in the assay with LRRK2, 28%; with LTK, 2%; with LYN, 22%; in the assay with LZK, 0%. The “%Inh” value in the assay with MAK, in the assay on MAP3K15, in the assay on MAP3K1 and in the assay on MAP3K2 was 0% throughout.
As to `Cc1cc(N2CCC(NS(=O)(=O)c3ccc(F)cc3)CC2)nc(Nc2cccc(C#N)c2)n1.O=C(O)C(F)(F)F` [GSK1653537], the “%Inh” value turned out to be 0% in the assay with LKB1; 0% in the assay on LOK; 20% in the assay with LRRK2; 5% in the assay with LTK; 0% with LYN; 0% in the assay with LZK. Besides, the “%Inh” value with MAK came to 17%; in the assay with MAP3K15 it was 3%; in the assay with MAP3K1, 7%; in the assay with MAP3K2 it was 60%.
Regarding `COc1ccc(NC(=O)Nc2ccc(C)c(-c3ccc(C(=O)Nc4ccncc4)cc3)c2)cc1` [GSK1398475], the “%Inh” value in the assay on LKB1 stood at 0%; in the assay on LOK it was 0%; in the assay on LRRK2, 0%; in the assay on LTK, 7%; with LYN it was 34%; in the assay with LZK it was 0%. For the same compound, the “%Inh” value stood at 10% in the assay on MAK, 0% in the assay with MAP3K15, 0% in the assay with MAP3K1 and 0% in the assay on MAP3K2.
`Fc1ccc(Nc2nccc(-c3c(-c4ccc(Cl)cc4)nn4ncccc34)n2)cc1F` [GW829058]: the “%Inh” value in the assay on LKB1 came to 8%; with LOK, 28%; in the assay on LRRK2, 0%; with LTK, 6%; in the assay on LYN, 24%; in the assay on LZK, 5%. The “%Inh” value in the assay on MAK came to 12%; with MAP3K15, 24%; in the assay on MAP3K1 it was 22%; in the assay with MAP3K2, 27%.
As for `Fc1cccc(COc2ccc(Nc3ncnc4nn5ccccc5c34)cc2Cl)c1` [GW689066], the “%Inh” value in the assay on LKB1 came out at 14%; in the assay with LOK, 0%; in the assay on LRRK2, 31%; with LTK, 0%; in the assay on LYN, 0%; with LZK it was 16%. Moreover, the “%Inh” value stood at 0% with MAK, 0% with MAP3K15, 0% with MAP3K1 and 8% with MAP3K2.
Take `Cc1ccc(O)cc1Nc1cc(C(F)(F)F)nc2ccc(-c3ccncc3)cc12` [GW630823]: the “%Inh” value was 0% in the assay with LKB1; 5% in the assay on LOK; 0% in the assay on LRRK2; 0% in the assay with LTK; 1% with LYN; 0% in the assay with LZK. The “%Inh” value came out at 7% in the assay with MAK, 0% in the assay with MAP3K15, 0% in the assay with MAP3K1 and 1% with MAP3K2.
With `Cn1ccc2ncnc(Oc3ccc(NC(=O)Nc4cccnc4)c(Cl)c3)c21`, the “%Inh” value in the assay with LKB1 worked out at 11%; with LOK it was 35%; in the assay with LRRK2, 0%; in the assay on LTK, 6%; with LYN, 5%; with LZK it was 0%. Further, the “%Inh” value with MAK, in the assay on MAP3K15, in the assay with MAP3K1 and in the assay on MAP3K2 was 0% each time.
As for `CSc1ccc(NC2=C(c3ccccc3Cl)C(=O)NC2=O)cc1` [SB-342411], the “%Inh” value in the assay on LKB1 was 12%; in the assay with LOK, 2%; in the assay on LRRK2, 0%; in the assay with LTK, 7%; in the assay with LYN it was 0%; with LZK it was 0%. In addition, the “%Inh” value in the assay on MAK was determined as 0%; in the assay with MAP3K15, 0%; in the assay on MAP3K1 it was 14%; with MAP3K2 it was 0%.
With `FC(F)(F)c1ccc(-c2cc(-c3c[nH]nc3-c3ccccn3)ccn2)cc1` [GW599550], the “%Inh” value with LKB1 is recorded as 12%; with LOK, 0%; in the assay with LRRK2 it was 7%; with LTK it was 21%; with LYN it was 0%; in the assay on LZK, 29%. In addition, the “%Inh” value in the assay on MAK is 11%; in the assay on MAP3K15 it was 0%; in the assay on MAP3K1, 5%; in the assay with MAP3K2, 0%.
Turning to `OCCOCCn1ccc2ncnc(Nc3ccc(Oc4cccc(Cl)c4)c(Cl)c3)c21`, the “%Inh” value with LKB1 is listed as 24%; with LOK, 74%; in the assay on LRRK2, 0%; with LTK it was 0%; with LYN, 19%; in the assay with LZK it was 0%. Further, the “%Inh” value with MAK, in the assay on MAP3K15, with MAP3K1 and in the assay on MAP3K2 was 0% in each case.
In the case of `O=C(Nc1ccccc1)Nc1ccc(Oc2ccc3nccn3n2)cc1`, the “%Inh” value in the assay with LKB1 was found to be 0%; in the assay with LOK it was 39%; with LRRK2 it was 0%; in the assay on LTK, 0%; in the assay on LYN, 0%; in the assay with LZK it was 0%. In addition, the “%Inh” value in the assay on MAK, with MAP3K15, with MAP3K1 and with MAP3K2 was 0% throughout.
Take `Nc1n[nH]c2nnc(-c3ccccc3)cc12` [SB-517389]: the “%Inh” value in the assay with LKB1 is listed as 0%; in the assay on LOK, 0%; with LRRK2, 0%; in the assay on LTK, 0%; with LYN it was 69%; in the assay with LZK, 0%. Further, the “%Inh” value stood at 0% in the assay on MAK, 0% with MAP3K15, 9% in the assay on MAP3K1 and 5% in the assay with MAP3K2.
With `CN1CCC(n2cnc(-c3ccc(F)cc3)c2-c2ccnc(NC3CCNCC3)n2)CC1` [SB-229482], the “%Inh” value with LKB1 was 27%; in the assay on LOK, 0%; with LRRK2, 0%; with LTK, 0%; in the assay with LYN, 15%; in the assay on LZK, 0%. Also, the “%Inh” value worked out at 29% with MAK, 0% in the assay on MAP3K15, 4% in the assay on MAP3K1 and 0% in the assay on MAP3K2.
For `COC(=O)c1cccc(NC(=O)NCCNc2ccnc(Nc3ccc(F)cc3)n2)c1` [GSK1379883], the “%Inh” value amounted to 16% with LKB1; 0% with LOK; 0% with LRRK2; 0% with LTK; 0% with LYN; 1% in the assay with LZK. The “%Inh” value with MAK is reported as 26%; with MAP3K15, 0%; in the assay on MAP3K1, 0%; with MAP3K2, 0%.
On to `CCCc1ccc(S(=O)(=O)NC2CCN(c3ccnc(Nc4ccc(OC)cc4)n3)C2)cc1` (centres unmarked) [GSK1379737], for which the “%Inh” value in the assay on LKB1 was 6%; in the assay with LOK it was 0%; in the assay on LRRK2, 0%; in the assay on LTK, 100%; in the assay on LYN, 0%; in the assay with LZK, 25%. Besides, the “%Inh” value with MAK worked out at 16%; in the assay on MAP3K15 it was 0%; in the assay with MAP3K1 it was 1%; with MAP3K2 it was 1%.
As to `CC(=O)Nc1n[nH]c2ncc(-c3ccccc3)cc12` [SB-548492], the “%Inh” value with LKB1 is recorded as 25%; in the assay with LOK, 0%; in the assay on LRRK2 it was 0%; in the assay on LTK it was 5%; with LYN it was 0%; with LZK it was 0%. The “%Inh” value stood at 51% with MAK, 11% in the assay with MAP3K15, 27% with MAP3K1 and 16% in the assay on MAP3K2.
